# The list is not random: actives were taken first. Their share in the collection is about 3.3%.
# HCV inhibitor = HCV inhibition. Huh7.5.1 HCVcc-Cre infection, luciferase reporter, 44 h. Potency, µM (highest dose often 41.8 µM), usual class: inhibitors. 3.4% of 340,000 active. AID 651820; active = well fitted inhibition curve with a large enough effect; inconclusive = small, poorly fitted or top-dose-only effect, or another doubt; inactive = no such curve, though single readings can be large or run the other way
#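 Cells (1,000/well) were plated 4 h before compound, then infected with HCVcc-Cre virus (~0.5 moi). After 44 h further culture, infection was read as luciferase luminescence following a 15 min substrate incubation at room temperature.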
# VACV mCherry inh = inhibitors of vaccinia virus infection (mCherry reporter signal). Vaccinia virus mCherry reporter infection, fluorescence. Potency, µM (top dose mostly 36.5 µM), usual class: inhibitors. 0.63% of 310,000 active; calls by dose curve; tested in A549 cells; also: nearly all actives have a fitted effect of over 35% in size
# Vaccinia Venus = vaccinia inhibition (Venus reporter); Vaccinia virus Venus reporter expression, fluorescence; AID 720580; Potency, µM (doses to about 36.5 µM), actives largely listed as inhibitors; 0.46% of 330,000 active; calls by dose curve; tested in A549 cells; also: nearly all actives have a fitted effect of over 30% in size
# Numbers stand for hits; n = inactive; u = inconclusive; x = no result shown; ! = a repeat was not active; [ ] = dose if it differs, or a comment.
SMILES,HCV inhibitor,VACV mCherry inh,Vaccinia Venus
Cc1cccc(NC(=O)C2CCC(CNS(=O)(=O)c3ccc(Br)s3)CC2)c1 (stereo not drawn),x,n,n
Cc1cc(Cl)ccc1OCCCC(=O)NO,7.1µM,n,n
CCCC(C)C(=O)Nc1ncc(S(=O)(=O)c2ccc([N+](=O)[O-])cc2)s1 (stereo not drawn),u,2.5µM,u
Cc1ncc2c(c1CNC(=O)c1ccc3c(c1)OCO3)CCN(C(=O)c1ccoc1)C2,x,n,n
CCN(C(=O)C1CCC(CNS(=O)(=O)c2cccc3nsnc23)CC1)c1cccc(C)c1 (stereo not drawn),x,n,n
C/C=C1/C[N@@+]2(C)CC[C@]34C(=C(C=O)[C@H]1C[C@H]32)Nc1ccccc14,x,n,n
Cc1cc(NCCCn2ccnc2)n2nc(C)c(-c3ccc(Cl)cc3)c2n1,10µM,x,x
c1ccc(Nc2ccccn2)cc1,n,x,x
CCNC(=O)O/N=C(\C)c1sc(-c2ccccc2)nc1C,11µM,n,n
Cc1cc(C(=O)Nc2ccccc2C(=O)O)c(C)o1,n,n,n
COc1ccc(O)c(/C=N/NC(=O)c2ccc(OCc3cccc(Br)c3)cc2)c1,2.8µM,x,x
Cc1ccc(CNC(=O)c2ccc3c(c2)N(Cc2cccc(C)c2)C(=O)CS3)cc1,x,n,n
O=C1c2ccccc2NC(c2ccccc2O)N1Cc1ccco1 (stereo not drawn),x,n,n
O=C(Nc1ccc(F)c(F)c1)c1cnn2c1NC(=C1CC1)C=C2C(F)(F)F,x,n,n
Cc1ccc(NC(=O)c2ccccc2NS(=O)(=O)c2ccc(Cl)s2)cc1,11µM,u,u
Cc1c(O)ccc(/C=N/Nc2nc(-c3cccnc3)nc3ccccc23)c1O,25.1µM,n,n
Cc1oc(-c2cccc(Cl)c2)nc1CSCC(=O)NCc1ccccc1Cl,x,n,n
Cc1cc(C)c(OCC(=O)Nc2nc(-c3ccccn3)cs2)c(C)c1,3.98µM,u,u
Fc1ccc2[nH]c3c(N4CCc5ccccc5C4)ncnc3c2c1,5.01µM,n[7.34 µM],n[7.34 µM]
Cc1ccc2nsnc2c1S(=O)(=O)N(Cc1ccco1)Cc1cc2ccc(C)c(C)c2[nH]c1=O,n,n,n
C=COCCCNc1ncnc2sc(-c3ccccc3)cc12,8.9µM,x,x
CCOc1ccc(NC(=O)c2nnn(CC(=O)Nc3ccccc3OCC)c2N)cc1,11µM,n,n
CN(C)S(=O)(=O)c1cccc(NC(=O)CCNC(=O)Nc2ccccc2)c1,n,x,x
COc1ccc(-n2c(SCC(=O)Nc3ccc(C(N)=O)cc3)nc3ccccc3c2=O)cc1OC,n,n,n
CCN(CC)S(=O)(=O)c1cccc(NC(=O)C(=O)c2c(-c3ccccc3)cc3ccccn23)c1,u,u,n
SMILES,HCV inhibitor,VACV mCherry inh,Vaccinia Venus
COc1ccc2c(c1)OC[C@H]1[C@H]2N2C(=O)CN(Cc3ccc(Cl)cc3)C(=O)[C@@]2(C)[C@H]1c1ccccc1,11µM,u,n
Cc1ccc(CN(C(=O)COc2ccc(Br)cc2)C2CCS(=O)(=O)C2)o1 (stereo not drawn),n,x,x
CN1CCN(c2nc3c(c(=O)n(C)c(=O)n3C)n2Cc2ccccc2)CC1,n,x,x
COc1ccc(Nc2ncnc3ccccc23)cc1,u,x,n
c1ccc2c(c1)[nH]c1c(N3CCOCC3)ncnc12,u,u,n
Cc1ccc(S(=O)(=O)CCC(=O)Nc2nnc(-c3cccs3)o2)cc1,n[8.37 µM],10µM,u
CCOC(=O)C1(CCOc2ccccc2)CCN(Cc2ccc(OCC)c(CO)c2)CC1,14µM,x,x
N/C(=N\OC(=O)c1ccc(Cl)cc1Cl)c1ccccn1,n,x,x
Cc1ccc(NC(=O)c2ccc(N3CCOCC3)c([N+](=O)[O-])c2)cc1S(=O)(=O)N1CCOCC1,3.5µM,n,n
O=C(CCCCCN1C(=O)c2ccccc2C1=O)Nc1ccc(C(=O)O)cc1,n,x,x
CC[C@@H](NCCCn1cnc2c(SC)ncnc21)c1ccccc1,x,n,n
O=C(NCc1ccc(Cl)cc1)c1cnc2sc(N3CCOCC3)nn2c1=O,x,n,n
C=C(C)C(O)Cc1c(OC)ccc(C(=O)/C=C/c2ccc(O)cc2)c1O (stereo not drawn),u,n,n
O=C(Nc1cccn(Cc2c(Cl)cccc2Cl)c1=O)C1CC1,n,n,n
CCN(Cc1ccccc1)C(c1ccncc1)c1nnnn1C(C)(C)C (stereo not drawn),n,n,n
COC(=O)c1ccc(/C=N/Nc2nc(-c3ccccc3)cs2)cc1,n,n,n
COc1cc(OC)cc(-c2c(C#Cc3ccsc3)c3cc(-c4cccc5[nH]cc(C=O)c45)ccc3n2C)c1,10µM,n,n
Cc1ccc(C)c(CN2CCSCC2)c1,n,n,n
Cn1c(=O)n(CCc2ccccc2)c(=O)c2c1ncn2Cc1ccccc1,u,n,u
COc1ccccc1NS(=O)(=O)c1ccc2oc(SC)nc2c1,u,n,n
Cc1ccc(Cn2c(=N)n(CC(=O)c3ccccc3)c3ccccc32)cc1,10µM,x,x
COc1ccc(Cn2c(CCC(=O)Nc3cc(OC)c(OC)c(OC)c3)nc3cccnc32)cc1,x,n,n
Cc1ccc(-c2nnc(Cc3ccc(Cl)cc3)o2)cc1,n,n,n
CC(C)c1ccc2c(c1)C(N1CCNCC1)Cc1ccc(F)cc1S2 (stereo not drawn),u,11.2µM,u
COC(=O)c1cc(NC(=O)c2c(F)c(F)c(F)c(F)c2F)cc(C(=O)OC)c1,12.6µM,n,n
SMILES,HCV inhibitor,VACV mCherry inh,Vaccinia Venus
Cc1cc(C)cc(N(CCC#N)C(=O)COC(=O)c2ccc(OCc3c(C)noc3C)cc2)c1,u,n,n
COc1ccc2c(c1)CCc1cnc(-n3ncc(C(=O)N4CCN(CCO)CC4)c3C3CC3)nc1-2,x,n,n
Cc1ccc2cc(CN(C(=O)c3ccc4c(c3)OCO4)C3CC3)c(N(C)C)nc2c1,x,n,n
Cc1cc(S(=O)(=O)N2CCC3(CC2)OCCO3)c(C)cc1Cl,n,n,n
CCCc1nn2c(C)c(-c3ccccc3)nc2s1,x,n,n
COc1ccc(NS(=O)(=O)c2ccc(C)c(NC(=O)CNC(=O)c3ccco3)c2)cc1,n,n,n
N/C(=N\OC(=O)c1ccc([N+](=O)[O-])cc1Cl)c1ccccn1,u,2.8µM,u
CC(=O)Nc1cc([N+](=O)[O-])cc(NC(C)=O)c1NC(C)=O,x,n,n
Cc1ccc(SCc2cc(=O)n3ccsc3n2)c(C)c1,n,x,x
COCC(C)n1c(SCC(=O)c2cc(C)n(C)c2C)nc2ccccc2c1=O (stereo not drawn),u,n,n
CCCCC(=O)N1CCN(c2nc3ccc(Br)cc3s2)CC1,11µM,n,n
COc1ccc(Oc2cn[nH]c2-c2ccc(OCC(=O)NN)cc2O)cc1,n,x,x
Cc1ccc2[nH]c3c(N4CCc5ccccc5C4)ncnc3c2c1,3.55µM,u,u

# Compound activity (PubChem BioAssay)
